Screening results as filed in PubChem.
Only some compounds are listed: those with a hit (about 4.6% of all), similar ones and a draw of the others.
HIF-2a inh: HIF-2a reporter inhibitors, primary screen, luminescence, 786-0 RCC cells. 0.72% of 360,000 active. inhibition, % at 18.8 µM. 786-0 RCC cells HIF-2a reporter, luciferase luminescence, overnight;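 active means inhibition of the luminescence signal of 40% or more relative to plate controls, in a single-dose primary screen at 18.75 µM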
ABHD5 PLIN5 PPI: ABHD5-PLIN5 interaction inhibitors, primary screen, cell lysate, split luciferase complementation, luminescence; Perilipin-5 (Homo sapiens) + 1-acylglycerol-3-phosphate O-acyltransferase ABHD5 (Homo …; Split G. princeps luciferase complementation, 4 h; inhibition, % at 4 µM; 0.78% of 360,000 active; AID 602281, 2012;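 active means inhibition above the mean inhibition across every tested compound plus 3 SD, cut at about 22% in these data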;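 further: 0% = DMSO only wells and the 100% control is not disclosed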
Peg3 promoter: Peg3 promoter-driven luciferase inhibitors, primary screen, cell-based, HeLa, luciferase luminescence; HeLa PEG-Prom luciferase reporter, overnight; inhibition, % at 20 µM; 1.7% of 360,000 active; AID 588405, 2011;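 active means inhibition of at least 50% at 20 µM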
CF NFkB block: inhibitors of PAF-induced NF-kB signaling, primary screen, cell-based, GFP fluorescence, uHTS; inhibition, % at 5 µM; 0.86% of 360,000 active; KKLEB NF-kB-GFP reporter, GFP fluorescence overnight; AID 588850, 2011;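 active means at least 50% inhibition at 5 µM, scaled per plate between neutral and stimulator controls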;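 further: PAF is a Pseudomonas aeruginosa culture filtrate used as stimulus; plate controls were PAF-stimulated DMSO wells for no effect and unstimulated DMSO wells for full effect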
Mdm2-MdmX inh: inhibitors of human Mdm2-MdmX association, primary screen, cell-based, luminescence, split luciferase, SaOS-2, uHTS. Protein Mdm4 (Homo sapiens) + E3 ubiquitin-protein ligase Mdm2 (Homo sapiens), …. SaOS-2 split-luciferase Mdm2/MdmX complementation. inhibition, % at 8 µM. 3% of 330,000 active. AID 485346, 2010;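 active means inhibition of at least 50% at 8 µM in the primary screen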
KKLEB tox: cytotoxicity in KKLEB CF airway cells, primary screen, cytotoxicity control for CF NF-kB inhibitor project, cell-based, uHTS, fluorescence assay plates. KKLEB CF airway cells viability, ATPlite luminescence, overnight; active compounds read low; cells stimulated with P. aeruginosa culture filtrate. activity change (cytotoxicity), % at 5 µM. 0.36% of 360,000 active. AID 602141, 2011;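 active means corrected activity change at or below -50% at 5 µM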
Mdm2-MdmX conf: Mdm2-MdmX complex disruptors, retested hits, confirmation, luminescence, single concentration; shares compounds with Mdm2-MdmX inh; Mdm2-MdmX binding, luminescent assay; inhibition, % at 8 µM; 55% of 10,000 active; AID 489028, 2010; in the data active means inhibition above about 40%
Full FLuc ctr: full-length luciferase signal inhibition, confirmation, counter-screen for Mdm2/MdmX interaction inhibitor project, cell-based, single concentration, SaOS-2. inhibition, % at 8 µM. 77% of 6,200 active. shares compounds with Mdm2-MdmX inh. SaOS-2 full-length luciferase counterscreen, luminescence. AID 504607, 2011;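 active means mean inhibition at 8 µM reaching about 37%, which flags the compound as non-specific, limit read from the data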;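 further: p53-null SaOS-2 cells with luciferase driven by a doxycycline-inducible promoter; compound on cells about two nights before reading with doxycycline added after day one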
Active calls of the source: *; . = no result given.

SMILES	HIF-2a inh	ABHD5 PLIN5 PPI	Peg3 promoter	CF NFkB block	Mdm2-MdmX inh	KKLEB tox	Mdm2-MdmX conf	Full FLuc ctr
COC(=O)[C@@]12CCCCN1[C@H](c1ccc(-c3ccc(F)cc3)c(OC)c1)[C@@H]1C(=O)N(C)C(=O)[C@@H]12	18	-12	5	-8	18	20	.	.
Cc1ccc(NC(=O)C2CCN(S(=O)(=O)c3ccc(C(C)(C)C)cc3)CC2)cc1S(=O)(=O)N1CCOCC1	4	-18	19	3	.	2	.	.
O=C(N/N=C/c1cc(Cl)ccc1O)c1ccccc1Br	-26	6	1	-9	54*	-6	58*	44*
O=C(NCC(c1ccco1)N1CCc2ccccc21)C(=O)Nc1ccc(F)cc1F (stereo not drawn)	7	-15	-11	39	52*	-22	72*	65*
COc1ccc(-c2nn(-c3ccccc3)cc2/C=C/C(=O)N2CCN(c3ccccn3)CC2)cc1	-9	1	52*	38	59*	-15	18	.
CC(C)C(=O)N[C@H]1CCC2C3CC=C4C[C@@H](O)CC[C@]4(C)C3CC[C@@]21C (stereo partly drawn)	-11	3	-38	8	2	3	.	.
c1ccc(-c2sc3ccccc3c2-c2ccc(OCCN3CCCCC3)cc2)cc1	12	1	-1	-8	5	-11	.	.
CC1(C(=O)NS(=O)(=O)C2CC2)CCN(C(=O)c2ccccc2F)C1 (stereo not drawn)	-4	6	-6	9	.	-3	.	.
O=C(CN1CCCCC1)Nc1ccc(NC(=O)c2ccc(Cl)cc2)cc1Cl	-3	-5	-8	8	57*	-10	14	.
COc1ccc(CNCCC(c2ccccc2)c2ccc3c(c2)OCO3)cc1 (stereo not drawn)	4	18	48	4	67*	-14	31	.
N#Cc1ccccc1S(=O)(=O)N1CCN(Cc2cc3c(cc2Br)OCCO3)CC1	9	2	19	13	.	-5	.	.
O=C(CCNC(=O)c1ccccc1Cl)NCC(c1ccc(F)cc1)N1CCOCC1 (stereo not drawn)	-8	5	-6	-2	-2	-2	.	.
COc1ccc(-c2nc(N/N=C(\C)c3ccc(O)cc3)c3ccccc3n2)cc1	-186	0	-31	56*	86*	-21	-22	.
CC(O)(c1cccnc1)c1nc(-c2ccc3ccccc3c2)cs1 (stereo not drawn)	-268	2	-212	-52	.	6	.	.
CCOC(=O)N1CCC(N(CCN(C)C)C(=S)Nc2cc(Cl)cc(Cl)c2)CC1	13	1	-1	-9	67*	8	42*	50*
O=C(COc1ccccc1[N+](=O)[O-])Nc1ccc2c(c1)CCC2	-288	-4	-468	-27	-80	4	.	.
CCc1cc2cc3c(cc2nc1SCC(=O)Nc1nccs1)OCO3	-13	4	29	5	71*	-10	20	.
CC(C)(C)c1ccc(/C=N/NC(=O)Cc2c[nH]c3ccccc23)cc1	-7	-3	4	2	55*	0	-32	.
CC(=O)C12CCCCC1CC1[C@@H]3CC(C)C4=CC(=O)CC[C@]4(C)C3CC[C@@]12C (stereo partly drawn)	7	-2	26	28	56*	2	6	.
COc1cc(OC)cc(-c2sc3ccc(OC)cc3c2-c2ccc(OCCN3CCCCC3)cc2)c1	-23	9	90*	69*	63*	-75*	19	.
